This is a sample that favours compounds with a hit; in the whole collection about 2.2% have one here.
BRCA1 expr act = qHTS Assay to Identify Small Molecule Activators of BRCA1 Expression; MCF7-BRCA1-FFLuc reporter, luminescence, 48 h; response scale: scaled: vehicle 0%, 10 µM genistein 100%; Potency, µM (series often up to 46.1 µM), inactives show at the top dose activation, actives largely listed as activators; actives 1.1% (n = 380,000); AID 624202, 2012; note: potency is the fitted concentration of half-maximal effect; nearly all actives have a fitted effect of over 80% in size
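MCF7 cells carrying a BRCA1-firefly luciferase reporter (2000 cells/well, phenol-red free MEM) were attached for 2 h at 37 °C, then given compounds for 48 h. Luminescence was read 15 min after luciferase reagent; activity normalized to genistein (10 microM) and DMSO.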
IL2 activator = qHTS of IL-2 Activators; IL-2 activation reporter assay, cell-based qHTS; stimulated with anti-CD3/CD4/CD28 beads; in transgenic mouse T cells; activation, % (series mostly up to about 46 µM); actives 0.065% (n = 360,000); in the data active = activation above about 50%; inconclusive = mostly about 30% to 49%; note: 0% is about no effect
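Quantitative HTS in unstimulated transgenic mouse T cells, with memory T cells as non-tolerant control and PMA/ionomycin as tolerance-bypass control. Compound pretreatment lasted 60 minutes before 18 h bead stimulation; EGFP/DsRed fluorescence read.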
IDH1 R132H inh = qHTS for Inhibitors of mutant isocitrate dehydrogenase 1 (IDH1): qHTS. Isocitrate dehydrogenase [NADP] cytoplasmic (Homo sapiens), O75874. IDH1-R132H enzyme, NADPH consumption, diaphorase/resazurin fluorescence. Potency, µM (doses to about 76.6 µM), for the others: at the highest dose activity change, negative = inhibition, most hits filed as inhibitors. actives 0.093% (n = 390,000). AID 602179, 2012; note: potency is the fitted concentration of half-maximal effect; % is set by controls: 0 for no effect and ±100 for the full control effect; nearly all actives have a fitted effect of over 65% in size
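IDH1-R132H (0.5 ug/mL dispensed) in pH 7.5 Tris buffer was preincubated 30 min with compound, then given a substrate mix of 0.016 mM NADPH and 2 mM alpha-KG for 80 min at room temperature; remaining NADPH was read by diaphorase/resazurin fluorescence.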
TrxR1 substrate = qHTS Assay for Substrates of Mammalian Selenoprotein Thioredoxin Reductase 1 (TrxR1): qHTS. Thioredoxin reductase 1, cytoplasmic (Rattus norvegicus), O89049. actives 0.01% (n = 390,000). AID 588456, 2011. Potency, µM (top dose mostly 114 µM), for inactives: top-dose activity change, negative = substrate turnover. purified TrxR1 substrate turnover, NADPH consumption readout; note: potency is the fitted concentration of half-maximal effect; % is set by controls: 0 for no effect and ±100 for the full control effect; nearly all actives have a fitted effect of over 50% in size
Target sequence (O89049 whole entry, looked up): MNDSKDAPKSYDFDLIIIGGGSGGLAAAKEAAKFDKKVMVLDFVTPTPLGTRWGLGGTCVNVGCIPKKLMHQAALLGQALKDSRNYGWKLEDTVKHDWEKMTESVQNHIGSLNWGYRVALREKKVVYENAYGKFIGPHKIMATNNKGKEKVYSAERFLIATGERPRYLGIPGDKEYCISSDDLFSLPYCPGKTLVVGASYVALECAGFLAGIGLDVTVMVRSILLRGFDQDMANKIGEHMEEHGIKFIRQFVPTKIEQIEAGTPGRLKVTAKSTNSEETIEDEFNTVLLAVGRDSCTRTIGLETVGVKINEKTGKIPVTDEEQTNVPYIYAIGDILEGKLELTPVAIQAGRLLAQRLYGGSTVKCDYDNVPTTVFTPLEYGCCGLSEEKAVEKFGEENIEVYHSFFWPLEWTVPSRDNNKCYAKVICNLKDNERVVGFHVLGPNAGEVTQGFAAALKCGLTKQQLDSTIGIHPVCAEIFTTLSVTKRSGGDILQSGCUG
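Rat TrxR1, dispensed at 90 nM, was prereduced with 400 uM NADPH (final) for 5 min at ~22 deg C, then incubated with compound 15 min before 400 uM selenite. A first-read NADPH fluorescence drop versus no-compound background flagged substrates.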
rTrxR1 inhibitor = qHTS Assay for Inhibitors of Mammalian Selenoprotein Thioredoxin Reductase 1 (TrxR1): qHTS; actives 1% (n = 390,000); Thioredoxin reductase 1, cytoplasmic (Rattus norvegicus), O89049; AID 588453, 2011; Potency, µM (titrated, usually from 114 µM), for the others: at the top dose activity change, negative = inhibition, hits mostly inhibitors; recombinant rTrxR1, NADPH fluorescence consumption, selenite substrate; note: potency is the fitted concentration of half-maximal effect; % is set by controls: 0 for no effect and ±100 for the full control effect; nearly all actives have a fitted effect of over 65% in size
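Rat TrxR1 (90 nM in the dispensed reagent) was pre-reduced with 400 uM NADPH for 5 min at room temperature, then incubated with compound for 15 min. After 400 uM selenite was added, NADPH fluorescence (Ex 340/Em 450 nm) was followed for 8 min.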
Giardia kill = Small Molecules that selectively kill Giardia lamblia: qHTS | Giardia lamblia trophozoite viability | activity change, % at 7.66 µM, hits read low | actives 0.15% (n = 340,000); in the data active = activity change below about -80%; inconclusive = between about -30% and that limit;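 note: parasites exposed to compound for two days anaerobically before the ATP read; % is set by controls: 0 for no effect and ±100 for the full control effect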
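Compounds were tested on trophozoites seeded at 100 cells/well and held 48 hrs at 37 deg C anaerobically. An ATP-based luminescent kit measured the remaining live cells.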
An asterisk follows results filed as active; [ ] = another dose, or the depositor's remark. Unless noted, calls come from the whole dose curve; as a rule, active = well fitted curve in the direction sought with a large enough effect; inconclusive = small, poorly fitted or top-dose-only effect, or another doubt; inactive = no such curve, though single readings can be large; an effect the other way counts as inactive or inconclusive.

How did Cc1ccc(C(=O)NCC(c2ccc3c(c2)OCO3)N2CCN(c3ccc(F)cc3)CC2)cc1 (configuration not stated) do in these assays?
IDH1 R132H inh: -5%; TrxR1 substrate: -2%[57.1 µM]; rTrxR1 inhibitor: 19%[57.1 µM]

How did O=C(c1ccco1)n1nc(-c2ccco2)nc1SCc1ccccc1 do in these assays?
BRCA1 expr act: inconclusive; IL2 activator: 1; IDH1 R132H inh: 14%; TrxR1 substrate: 7%[57.1 µM]; rTrxR1 inhibitor: -8%[57.1 µM]; Giardia kill: -7

How did CC(=O)Nc1ccc(SCC(c2ccccc2)N2CCN(C)CCC2=O)cc1 (configuration not stated) do in these assays?
TrxR1 substrate: 2%; rTrxR1 inhibitor: -18%; Giardia kill: -19

Results for O=C(Nc1ncccn1)c1cc([N+](=O)[O-])cc([N+](=O)[O-])c1 ?
BRCA1 expr act: -36%; IL2 activator: 1; IDH1 R132H inh: 6%; TrxR1 substrate: -11%; rTrxR1 inhibitor: -6%; Giardia kill: -26

Results for COc1ccc(OC)c(C2Nc3c(C)cc(C)cc3-c3cc(C)nn32)c1 (configuration not stated) ?
IDH1 R132H inh: 4%; TrxR1 substrate: 13%; rTrxR1 inhibitor: -2%

What do the screens show for `COCc1nc2oc3ccc(C)cc3c(=O)c2cc1C(=O)OC`?
BRCA1 expr act: 3.2µM*; IL2 activator: 0; IDH1 R132H inh: 3%; TrxR1 substrate: 13%; rTrxR1 inhibitor: 6%; Giardia kill: -8

How did CCCN1C(=O)c2ccccc2NC1c1ccc(OC)c(COc2cccc(C)c2C)c1 (configuration not stated) do in these assays?
BRCA1 expr act: -44%; TrxR1 substrate: 37%; rTrxR1 inhibitor: 47%; Giardia kill: 0

Results for CCc1cc2ccc(C)cc2nc1SCC(=O)N1CCN(C(=O)c2ccco2)CC1 ?
BRCA1 expr act: -47%; IL2 activator: -2; IDH1 R132H inh: -3%; TrxR1 substrate: 4%; rTrxR1 inhibitor: 4µM*; Giardia kill: -10

How did CN(C)C=Nc1ccc2nc3c(cc2c1)[nH]c1ccccc13 do in these assays?
BRCA1 expr act: 83%; IL2 activator: 1; IDH1 R132H inh: 17%; TrxR1 substrate: 40%; rTrxR1 inhibitor: 17%; Giardia kill: -89*

How did CCCCN1C(=O)/C(=C/C=C2\SCCN2C)SC1=S do in these assays?
BRCA1 expr act: 7.1µM*; IL2 activator: 17; IDH1 R132H inh: -5%; TrxR1 substrate: -3%[57.1 µM]; rTrxR1 inhibitor: -3%[57.1 µM]; Giardia kill: 7

What do the screens show for `CN1CCS/C1=C/C=C1/SC(=S)N(Cc2ccccc2)C1=O`?
BRCA1 expr act: 13µM*; IL2 activator: 3; IDH1 R132H inh: 6%; TrxR1 substrate: -10%; rTrxR1 inhibitor: -8%; Giardia kill: -11

What do the screens show for `CCS(=O)(=O)N1CCc2cc(C(=O)Nc3ccc(OC)c(Cl)c3)ccc21`?
BRCA1 expr act: -25%; IDH1 R132H inh: 9%; TrxR1 substrate: -9%; rTrxR1 inhibitor: 1%

What do the screens show for `CCN1CCN(Cc2ccccc2NC(=O)Nc2ccc(C)cc2)CC1`?
BRCA1 expr act: 6.3µM*; IL2 activator: 0; IDH1 R132H inh: 1%; TrxR1 substrate: 13%[57.1 µM]; rTrxR1 inhibitor: 22%[57.1 µM]; Giardia kill: -2

What do the screens show for `O=C(O)CSc1nnc(CNc2cccc(C(F)(F)F)c2)n1Cc1ccco1`?
BRCA1 expr act: 0%; IL2 activator: 1; IDH1 R132H inh: -1%; TrxR1 substrate: 6%; rTrxR1 inhibitor: -26%; Giardia kill: -2

How did COc1ccc(C(=O)N(Cc2ccco2)Cc2cccs2)c(O)c1 do in these assays?
BRCA1 expr act: 20%; IL2 activator: -3; IDH1 R132H inh: 0%; TrxR1 substrate: 3%; rTrxR1 inhibitor: -10%; Giardia kill: 2

Results for Cc1cccc(Nc2ccc([N+](=O)[O-])cn2)c1 ?
BRCA1 expr act: 11µM*; IL2 activator: 0; IDH1 R132H inh: 14%; TrxR1 substrate: -5%; rTrxR1 inhibitor: 14%; Giardia kill: 12

How did COC(=O)C1=C(C)NC(=O)/C1=C\N(C)C do in these assays?
BRCA1 expr act: 0%; IL2 activator: -3; IDH1 R132H inh: -3%; TrxR1 substrate: 0%[57.1 µM]; rTrxR1 inhibitor: 16µM*; Giardia kill: -12

How did CCOc1ccc(-c2csc(-c3nc(-c4ccc(Br)s4)cs3)n2)cc1 do in these assays?
IDH1 R132H inh: 0%; TrxR1 substrate: 1%; rTrxR1 inhibitor: 17%

How did COc1ccc(CCNC(=O)CCc2c(C)nc3c(c(C)nn3-c3ccccc3)c2C)c(OC)c1 do in these assays?
IDH1 R132H inh: -2%; TrxR1 substrate: 22%; rTrxR1 inhibitor: 18%

Results for c1ccc(-c2c(-c3ccccc3)n(Cc3ccco3)c3ncnc(NCCCn4ccnc4)c23)cc1 ?
BRCA1 expr act: -77%; IL2 activator: -2; IDH1 R132H inh: 29µM*; TrxR1 substrate: 55%; rTrxR1 inhibitor: inconclusive; Giardia kill: 9

What do the screens show for `O=C(NC(=S)Nc1cccnc1Cl)c1ccco1`?
BRCA1 expr act: 10µM*; IL2 activator: 0; IDH1 R132H inh: -4%; TrxR1 substrate: -9%; rTrxR1 inhibitor: -22%; Giardia kill: inconclusive

Results for O=C(CSc1ccccc1)Nc1ccc(-c2nc3ccccc3[nH]2)cc1 ?
BRCA1 expr act: inconclusive; IL2 activator: 0; IDH1 R132H inh: 2%; TrxR1 substrate: 15%[57.1 µM]; rTrxR1 inhibitor: 11%[11.4 µM]; Giardia kill: -13

How did COCc1nnc(NC(=O)c2cc3ccccc3o2)s1 do in these assays?
BRCA1 expr act: 6.3µM*; IL2 activator: -2; IDH1 R132H inh: 14%; TrxR1 substrate: -7%; rTrxR1 inhibitor: -7%; Giardia kill: -10

What do the screens show for `CCOc1cc(-c2nc(-c3ccc(Br)cc3)no2)cc(OCC)c1OCC`?
IDH1 R132H inh: 7%; TrxR1 substrate: -3%; rTrxR1 inhibitor: 1%

Results for CC(C)C(=O)N1CCN(c2ccc(NC(=O)c3ccc([N+](=O)[O-])o3)cc2)CC1 ?
BRCA1 expr act: -82%; IL2 activator: 0; IDH1 R132H inh: 17%; TrxR1 substrate: -7%; rTrxR1 inhibitor: 7%[57.1 µM]; Giardia kill: inconclusive

What do the screens show for `CCCCN(C(=O)c1cc(-c2ccco2)nc2ccccc12)c1c(N)n(CCC)c(=O)[nH]c1=O`?
BRCA1 expr act: 9%; IL2 activator: 1; IDH1 R132H inh: 10%; TrxR1 substrate: 0%; rTrxR1 inhibitor: 79µM*; Giardia kill: 16

Results for O=C(COC(=O)c1ccc([N+](=O)[O-])o1)Nc1cccc2ccccc12 ?
BRCA1 expr act: -3%; IL2 activator: 1; IDH1 R132H inh: 3%; TrxR1 substrate: -1%; rTrxR1 inhibitor: 20µM*; Giardia kill: 3
